# Screening results deposited in PubChem by National Center for Advancing Translational Sciences (NCATS).
# Rab9 promoter act: qHTS Assay for Rab9 Promoter Activators | Potency, µM (doses to about 9.22 µM), inactives show at the top dose activation, negative = inhibition, usual class: activators | 320,000 compounds, 2.8% hits | Huh7 Rab9 promoter-luciferase reporter, luminescence, 24 h; further: % of control where 0% means no effect; nearly all actives have a fitted effect of over 60% in size
#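 Huh7 cells stably carrying a Rab9 promoter-luciferase reporter, 1500 cells per well in OP-MEM I with 10% FBS, treated with compound 24 hours at 37C. Luciferase activity read by luminescence after 10 minutes with Amplite reagent.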
# ELG1 genotox: qHTS screen for small molecules that induce genotoxicity in human embryonic kidney (HEK293T) cells expressing luciferase-tagged ELG1 | HEK293T ELG1-luciferase reporter, luminescence, 16 h | Potency, µM (series often up to 46 µM), inactives show top-dose activity change, positive = activation, hits mostly activators | 330,000 compounds, 1.3% hits | AID 504466, 2011; further: % of control where 0% means no effect; nearly all actives have a fitted effect of over 60% in size
#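 HEK293T cells expressing luciferase-tagged ELG1 were treated with compound or DMSO for 16 hr at 37°C. Luciferase activity was then read after 30 min with ONE-Glo at room temperature; rising signal flags genetic stress.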
# NPC1 promoter act: qHTS Assay for NPC1 Promoter Activators. Huh7 NPC1 promoter luciferase reporter, 24 h. AID 485313, 2010. Potency, µM (titrated, usually from 9.22 µM), without a hit: at the top dose activation, hits mostly activators. 320,000 compounds, 2.4% hits; further: % of control where 0% means no effect; nearly all actives have a fitted effect of over 60% in size
#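 Stably transfected Huh7 (NPC1 promoter→luciferase), 1500 cells/well in Opti-MEM + 10% FBS, 2 h settle, then compound 24 h at 37 °C. Luminescence after 10 min with Amplite reagent.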
# FLuc counter: qHTS profiling assay for firefly luciferase inhibitor/activator using purifed enzyme and Km concentrations of substrates (counterscreen for miR-21 project) | 360,000 compounds, 6.9% hits | Potency, µM (series often up to 57.5 µM), for the others: top-dose activity change, negative = inhibition, most hits filed as inhibitors | AID 588342, 2011 | purified FLuc, Km substrates, luminescence inhibition | Luciferin 4-monooxygenase (Photinus pyralis), P08659;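 further: plate controls were vehicle for no effect and reference inhibitor for full effect; nearly all actives have a fitted effect of over 55% in size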
# Target sequence (P08659 whole entry, looked up): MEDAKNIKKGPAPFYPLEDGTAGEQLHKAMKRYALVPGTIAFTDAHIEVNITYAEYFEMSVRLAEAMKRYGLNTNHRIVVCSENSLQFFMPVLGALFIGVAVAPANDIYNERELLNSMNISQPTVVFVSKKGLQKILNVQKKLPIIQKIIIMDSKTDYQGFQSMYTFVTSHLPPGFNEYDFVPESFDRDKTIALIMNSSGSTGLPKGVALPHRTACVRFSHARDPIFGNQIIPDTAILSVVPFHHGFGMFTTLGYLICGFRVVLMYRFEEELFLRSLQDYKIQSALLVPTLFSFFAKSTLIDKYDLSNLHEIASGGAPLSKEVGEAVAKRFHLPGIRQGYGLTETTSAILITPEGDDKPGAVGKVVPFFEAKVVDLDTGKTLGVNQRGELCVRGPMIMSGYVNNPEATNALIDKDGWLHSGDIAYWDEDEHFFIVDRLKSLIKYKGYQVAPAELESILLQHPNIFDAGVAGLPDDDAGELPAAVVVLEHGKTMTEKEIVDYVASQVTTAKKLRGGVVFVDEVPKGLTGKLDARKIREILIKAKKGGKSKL
#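 Purified P. pyralis luciferase (10nM final) with 10uM D-luciferin and 10uM ATP (Km levels) in 50mM Tris acetate pH 7.5, 10mM Mg acetate, 0.01% Tween-20, 0.05% BSA; qHTS 6-point titration, ~60 µM downward; luminescence read.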
# SMN2 splice up: qHTS Assay for Enhancers of SMN2 Splice Variant Expression; HEK293 SMN2-luciferase splicing reporter, luminescence, 30-36 h; Potency, µM (doses to about 46.1 µM), for the others: at the top dose activity change, positive = activation, actives largely listed as activators; 210,000 compounds, 2.8% hits; AID 1458, 2008; further: % of control where 0% means no effect; nearly all actives have a fitted effect of over 55% in size
#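 qHTS luciferase splicing reporter: luminescence rises when SMN2 exon 7 is included in transfected HEK293 cells. Compound exposure lasted 30-36 h at 37C, with 4.5 mM final sodium butyrate as control, followed by a ONE-Glo read.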
# uPA surface inh: qHTS for Inhibitors of Cell Surface uPA Generation; cell surface uPA generation assay, qHTS; Potency, µM (top dose mostly 38.3 µM), for inactives: at the highest dose activity change, negative = inhibition, most hits filed as inhibitors; 330,000 compounds, 0.31% hits; active means well fitted inhibition curve with a large enough effect; inconclusive means small, poorly fitted or top-dose-only effect; inactive means no such curve, though single readings can be large or run the other way; tested in mouse RAW 264.7 cells; further: on the % scale 0 is the no-effect control and ±100 the full control effect; nearly all actives have a fitted effect of over 55% in size
# * marks the source's active call; other numbers are inactive results; ? = inconclusive; / = no result given. An excerpt weighted towards active compounds, which were near 7.3% of everything screened. Unless noted, the call rests on the fitted dose curve; in most records, active means well fitted curve in the direction sought with a large enough effect; inconclusive means small, poorly fitted or top-dose-only effect, or another doubt; inactive means no such curve, though single readings can be large; an effect the other way counts as inactive or inconclusive. Potency means the concentration at half of the fitted maximal effect.
SMILES,Rab9 promoter act,ELG1 genotox,NPC1 promoter act,FLuc counter,SMN2 splice up,uPA surface inh
O=C(NNc1ccccc1[N+](=O)[O-])Nc1ccccc1,-2.1%,0.8%,0.3%,-26.1%,7.3%,/
Cc1ccc(C)c(C(=O)COC(=O)CN2C(=O)C3C4CCC(C4)C3C2=O)c1 (stereo not given),-1.6%,1.1%,1.0%,1.4%,/,4.7%
COc1ccc(C(=O)COC(=O)c2n[nH]c3ccccc23)c(OC)c1,3.55µM*,15.3%,3.16µM*,6.01µM*,/,-0.8%
CCOc1ccc2oc(C(=O)NCC3CCCO3)c(C)c2c1 (stereo not given),2.82µM*,?,?,15.1µM*,/,7.5%
O=C(NCc1ccccc1Cl)c1ccc(Cn2c(SCc3ccccc3)nc3cccnc32)cc1,/,/,/,5.36µM*,/,/
CCNC(=O)COC(=O)c1cccc(Br)c1,-2.8%,2.0%,0.1%,-1.8%,/,-1.1%
CC1(C)CC(=O)C(N=Nc2ccc(-c3ccccc3)cc2)=C(O)C1,14.9%,?,5.4%,2.13µM*,18.3%,1.2%
O=C(NCCc1ccccc1)c1n[nH]c2ccccc12,3.55µM*,?,2.51µM*,10.7µM*,11.2µM*,2.7%
COc1ccc(/C=C2\SC(=O)N(CCNC(=O)Cn3cnnn3)C2=O)cc1,3.16µM*,3.98µM*,2.82µM*,12µM*,7.94µM*,/
NS(=O)(=O)c1ccc(CCNC(=O)c2cc3ccccc3oc2=O)cc1,7.8%,4.2%,-1.3%,-1.6%,/,-0.3%
COc1cc(C)ccc1OCc1cc(C(=O)NCCN2CCCC(O)C2)no1 (stereo not given),4.6%,0.8%,-2.3%,?,/,2.4%
Cc1cc(C)c(C#N)c(SCc2nc3ccccc3[nH]2)n1,?,23.1µM*,17.2%,?,10µM*,-1.4%
COc1ccc(C(=O)Nc2ccc(Nc3ccccc3)cc2)cc1[N+](=O)[O-],-0.8%,-10.5%,-5.6%,0.8%,/,-20.1%
O=C(Nc1ccccn1)c1ccc(C(=O)c2ccccc2)cc1,2.51µM*,4.61µM*,3.55µM*,4.26µM*,/,-0.6%
Cc1oc2ncn(CC(C)C)c(=O)c2c1C(=O)NCCCN(Cc1ccccc1)C(C)C,/,/,/,-5.6%,/,/
Cc1ccc(-n2nc3c(=O)n(CC(=O)NCCCc4ccccc4)nc(C)c3c2C)cc1,-6.0%,-9.1%,-4.6%,2.2%,/,0.501µM*
CCCCOC(=O)c1ccc(Nc2ncnc3[nH]ncc23)cc1,/,/,/,-7.7%,/,/
COc1ccc(-n2nc(C(=O)NCC(=O)N3CCC(C)CC3)c3ccccc3c2=O)c(OC)c1,?,?,?,1.51µM*,/,?
O=c1oc2c3c(ccc2c2ccccc12)OCN(Cc1ccccc1Cl)C3,/,/,/,-16.1%,2.8%,/
C/C(=N/OC(=O)c1ccccc1)c1oc(C)nc1C,1.4%,2.3%,1.4%,12µM*,/,4.5%
[N-]=[N+]=NCC1OC(n2cnc3c(=O)[nH]c(N)nc32)C(O)C1O (stereo not given),/,/,/,/,1.0%,/
CCOc1ccc(NC(=O)CSc2nnc3c(C)cc4ccccc4n23)cc1,/,/,/,0.4%,/,/
CC(C)(C)c1ccc(NC(=O)c2ccsc2)cc1,0.398µM*,?,0.447µM*,1.07µM*,/,-5.3%
O=C(NCCc1ccccc1)c1ccc(Cn2c(SCc3cccc(F)c3)nc3cccnc32)cc1,-2.2%,/,4.9%,-10.2%,/,/
CC(C)(C)n1ncc2c(=O)n(CC(=O)NCc3ccccc3)cnc21,?,?,0.447µM*,4.78µM*,2.82µM*,-8.6%
SMILES,Rab9 promoter act,ELG1 genotox,NPC1 promoter act,FLuc counter,SMN2 splice up,uPA surface inh
COc1c(OC(C)=O)ccc(/C=C/c2ccc3cccc(OC)c3n2)c1[N+](=O)[O-],21.5%,6.1%,21.8%,12µM*,22.9%,-4.5%
COc1ccc(CNC(=O)COC(=O)CCOc2ccccc2)cc1,3.5%,0.0%,-1.2%,-4.0%,3.0%,3.7%
COc1cccc(NC(=O)CN2C(=O)c3cccc4cccc2c34)c1,/,/,/,3.1%,-7.0%,/
O=C1CC(c2ccccc2)CC(O)=C1C=Nc1ccccc1O (stereo not given),-4.5%,4.6%,-2.2%,3.0%,0.8%,?
Cc1ccc(NC(=O)c2cn(-c3cccc(C)n3)cn2)cc1,3.55µM*,?,2.82µM*,?,?,8.2%
CCCCc1ccc(Nc2cc(C)nc(-n3nc(C)cc3C)n2)cc1,/,/,/,-15.8%,/,/
CCOC(=O)c1ccc(NC(=O)c2cc3cc(C)ccc3n2C)cc1,/,/,/,2.9%,/,/
O=C1CNC(=S)N1c1nc2ccccc2s1,?,?,?,16.9µM*,/,3.0%
COc1ccc(C(=O)c2cc3c(cc2[N+](=O)[O-])OCCO3)cc1,0.6%,3.7%,-1.2%,-1.1%,/,-5.0%
O=C(O)c1ccccc1N1C(=O)C2C3CCC(C3)C2C1=O (stereo not given),-0.1%,-0.1%,-0.8%,1.3%,3.2%,-8.6%
CCCCNC(=S)Nc1ccccc1Cc1ccccc1,-7.8%,-4.0%,0.2%,-2.1%,19.2%,5.3%
Cc1ccc(-c2nc3ccccn3c2Nc2ccc3c(c2)OCO3)cc1,/,/,/,?,-6.4%,/
OCCCNc1ncnc2c1cnn2-c1ccc(Cl)cc1,0.282µM*,?,0.199µM*,1.9µM*,/,4.0%
Cc1ccc(-c2cc(C(=O)N(Cc3ccccc3)Cc3ccco3)no2)cc1F,/,/,/,-0.5%,/,/
Cc1ccc(C=Nc2ccc(N(C)C)cc2)o1,8.0%,20.6µM*,6.7%,0.269µM*,-7.3%,-17.3%
COc1cc2cc(CN(CCc3ccccc3C)C(=S)NCCCN(C)C)c(=O)[nH]c2cc1OC,-1.1%,0.3%,-3.0%,0.5%,-0.6%,-0.7%
COc1ccc(/C=C/C(=O)c2cc(Cl)ccc2O)c(OC)c1,21.9%,2.6%,?,10.7µM*,/,-1.9%
Cc1cc(=O)[nH]c(SCC(=O)Nc2nnc(CC(C)C)s2)n1,-1.4%,-1.1%,0.1%,3.2%,-18.7%,0.3%
Cc1ccc(NC(=O)COC(=O)CCC(=O)c2ccc(Cl)cc2)cc1S(=O)(=O)N(C)C,-3.4%,2.9%,-2.4%,?,/,1.1%
Cc1ccnc(NC(=O)c2sc3cc(Cl)ccc3c2Cl)c1,0.631µM*,2.91µM*,0.126µM*,0.601µM*,6.31µM*,10.2%
c1ccc2[nH]c(N3CCOCC3)nc2c1,7.2%,3.1%,7.2%,2.3%,3.1%,3.0%
